Activation data for 95 compounds are collected here from PubChem BioAssay AID2796 (The Scripps Research Institute Molecular Screening Center, 2010).

Structures are written as SMILES. Screen size: about 320,000 compounds; about 8,000 (2.5%) were called active. No stated cut-off is given here; in the data, active means activation above about 47%; inactive means the rest. The list comes from a sample in which actives are over-represented; it also holds similar structures and randomly drawn compounds.

The target of this experiment is Aryl hydrocarbon receptor (Homo sapiens) (UniProt P35869). As to the kind of experiment: AHR activators, primary screen, cell-based, luminescence, luciferase reporter, human (AID 2796).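 Further: 0% = vehicle wells and 100% = reference agonist.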 The following applies: AHR-responsive luciferase reporter cells, at 5 µM, active compounds read high. For orientation: Reporter assays use an easily measured gene product as a stand-in for the process of interest.
Aryl hydrocarbon receptor (Homo sapiens), sequence (P35869 whole entry, looked up): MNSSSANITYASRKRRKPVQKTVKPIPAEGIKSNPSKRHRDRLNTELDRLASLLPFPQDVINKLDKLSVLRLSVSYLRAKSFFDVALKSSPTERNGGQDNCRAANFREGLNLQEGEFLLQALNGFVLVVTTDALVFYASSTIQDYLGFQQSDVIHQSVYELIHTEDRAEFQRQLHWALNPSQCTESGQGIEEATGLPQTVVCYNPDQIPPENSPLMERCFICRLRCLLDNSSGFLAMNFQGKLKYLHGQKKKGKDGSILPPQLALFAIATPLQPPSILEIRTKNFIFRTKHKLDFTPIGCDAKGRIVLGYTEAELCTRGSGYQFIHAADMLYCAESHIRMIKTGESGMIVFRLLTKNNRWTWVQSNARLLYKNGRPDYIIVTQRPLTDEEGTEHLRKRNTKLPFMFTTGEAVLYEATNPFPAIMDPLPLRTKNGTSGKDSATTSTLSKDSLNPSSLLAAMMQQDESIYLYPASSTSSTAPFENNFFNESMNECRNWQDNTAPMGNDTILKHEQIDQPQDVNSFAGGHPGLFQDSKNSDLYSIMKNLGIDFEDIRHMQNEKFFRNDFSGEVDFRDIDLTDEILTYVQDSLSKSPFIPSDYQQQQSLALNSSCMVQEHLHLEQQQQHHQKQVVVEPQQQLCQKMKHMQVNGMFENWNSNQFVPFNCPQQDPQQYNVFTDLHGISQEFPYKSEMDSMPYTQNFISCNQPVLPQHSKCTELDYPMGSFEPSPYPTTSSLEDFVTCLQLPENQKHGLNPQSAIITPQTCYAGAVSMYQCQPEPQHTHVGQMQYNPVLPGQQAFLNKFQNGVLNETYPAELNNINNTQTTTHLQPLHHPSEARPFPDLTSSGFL
As to `Cc1cc(Nc2ccc(Br)cc2)nc2ccccc12`, the activation was 54.1% (active).

`CCCCOc1ccc(NC(=O)CSCC(=O)OCC)cc1`: the activation is -0.97% (inactive).

`CCOC(=O)c1[nH]c2ccc(OC)cc2c1NC(=O)CCN1CCN(Cc2ccccc2)CC1`: the activation is 4.33% (inactive).

`COc1ccc(CCNC(=O)C(=O)NCC2OCCN2S(=O)(=O)c2cccs2)cc1OC` (stereo not given): the activation is -2.65% (inactive).

In the case of `COC(=O)[C@]1(Cc2ccccc2)N[C@H](CN(C)S(=O)(=O)c2ccc(OC(F)(F)F)cc2)[C@@H]2C(=O)N(C)C(=O)[C@@H]21`, the activation is -1.46% (inactive).

Take `Cc1cc(OC(=O)c2ccc(Cl)cc2)cc(=O)n1C`: the activation was -0.96% (inactive).

For the compound `CC(NC(=O)Nc1ccc2c(c1)OCO2)c1ccncc1` (stereo not given), the activation was 29.5% (inactive).

Regarding `Cn1c(=NC(=O)c2ccco2)sc2cccc(F)c21`, the activation was 58% (active).

Take `COc1ccc2oc(=O)cc(-c3cc4ccccc4o3)c2c1`: the activation is 18.4% (inactive).

`COc1ccc(-c2cc(-c3ccc(N)cc3)nc(N)c2C#N)cc1OC`: the activation is 79.4% (active).

As for `Cc1ccc(C(=O)N2CCN(S(=O)(=O)N3CCOCC3)CC2)cc1`, the activation was 4.12% (inactive).

For the compound `C/C(=N\NC(=S)NCc1ccccc1)C1CCCCC1`, the activation was 3.74% (inactive).

In the case of `Cc1ccc(Cl)cc1NC(=O)COC(=O)C1CCCCC1`, the activation was 0.36% (inactive).

Regarding `O=C(OCC(=O)N1CCN(c2ccccc2)CC1)c1ccc([N+](=O)[O-])s1`, the activation is 0.3% (inactive).

`Cc1ccc(CN(CC(=O)NC2CCCCC2)C(=O)c2csnn2)cc1`: the activation was -0.48% (inactive).

Take `Cc1cccc(NC(=O)c2cccnc2Cl)n1`: the activation was -1.7% (inactive).

With `CCCCNC(=O)CSc1nc2n[nH]c(C)c2c(=N)n1-c1cccc(Cl)c1C`, the activation was 13.7% (inactive).

Take `Cn1nc(C(F)(F)F)c2cc(C(=O)N3CCOCC3)sc21`: the activation was -0.43% (inactive).

Consider `C(=N\Nc1ccc2ccccc2n1)/c1ccc2c(c1)OCO2`, for which the activation is 101% (active).

As for `CCCCNC(=O)N1CCCC(N(C)CCc2ccc(OC)c(OC)c2)C1` (stereo not given), the activation is -0.75% (inactive).

For `Cc1ccc(/C([O-])=C(/C(=S)NCc2ccco2)[n+]2ccccc2)cc1[N+](=O)[O-]`, the activation is 2.88% (inactive).

As for `O=C(NCCNc1ccc([N+](=O)[O-])cc1Cl)c1ccccc1F`, the activation is -0.69% (inactive).

For `COc1ccc(Nc2ncnc3sc(C)cc23)cc1`, the activation is 37% (inactive).

In the case of `COc1cccc2sc(Nc3nc(C)c(C(C)=O)s3)nc12`, the activation is 67.4% (active).

In the case of `CC(C)(C)C(=O)Cn1c(NCCO)nc2ccccc21`, the activation is -1.23% (inactive).

Turning to `Cc1ccc2nc(SCC(=O)NC3CCCC3)[nH]c2c1`, the activation is 42.2% (inactive).

Regarding `COc1ccc2sc(-c3ccc(S(C)(=O)=O)cc3)c(-c3ccc(C(N)=O)cc3)c2c1`, the activation is 17.8% (inactive).

As for `CC(C)c1ccc(Nc2ncccc2C#N)cc1`, the activation was 56.8% (active).

With `O=C(c1ccncc1)N1CCN(c2ccc3ccccc3n2)CC1`, the activation is -0.88% (inactive).

`CC(C)CCNC(=O)C(C)N(C(=O)Cn1nnc(-c2ccc(F)cc2)n1)C1CCCC1` (stereo not given): the activation is -2.15% (inactive).

Turning to `O=C(NCc1ccco1)c1nc2ncccn2n1`, the activation was -0.33% (inactive).

In the case of `Cc1ccccc1NCC(=O)N/N=C\c1ccc([N+](=O)[O-])s1`, the activation is 56.7% (active).

With `CCN(CCn1cccn1)Cc1cn[nH]c1-c1ccc(OC)cc1F`, the activation was 1.96% (inactive).

In the case of `COc1ccccc1-c1cc(C(=O)N2CCCCC2)no1`, the activation is 32.7% (inactive).

For `O=C(Nc1ccc2c(c1)OCCO2)C1CCCN(c2ncccn2)C1` (stereo not given), the activation is 20.4% (inactive).

With `Cc1ccc(C)c(NC(=O)COC(=O)Cn2c(C)csc2=O)c1`, the activation was 2.35% (inactive).

On to `COc1ccc(C(=O)NCC(=O)N/N=C/c2ccc([N+](=O)[O-])s2)cc1OC`, for which the activation was -1.7% (inactive).

For the compound `Cc1cc(Nc2ccc(Cl)cc2)nc(N2CCOCC2)n1`, the activation was 69.5% (active).

Regarding `Fc1ccc(Nc2nnns2)cc1`, the activation was -0.19% (inactive).

As to `COc1ccc(NS(=O)(=O)c2ccc(NC(=O)c3ccc(N(C)S(C)(=O)=O)cc3)cc2)cc1`, the activation was -0.42% (inactive).

For `Cc1no[n+]([O-])c1COc1ccccc1/C=C1\NC(=S)NC1=O`, the activation is 25.2% (inactive).

Regarding `CCN(CC)c1ccc(C(=O)N/N=C/c2ccc(N3CCOCC3)cc2)cc1`, the activation was 19% (inactive).

As to `O=C(COC(=O)c1ccc([N+](=O)[O-])o1)NC12CC3CC(CC(C3)C1)C2`, the activation is 0.67% (inactive).

For `CCN(c1ccc(NC(=O)COC(=O)CCc2nc3ccccc3n2-c2ccccc2)cc1)C(C)C`, the activation was -1.26% (inactive).

On to `COc1ccc(N2CC(C(=O)NCCN3C(=O)S/C(=C\c4cccnc4)C3=O)CC2=O)c(OC)c1` (stereo not given), for which the activation was -0.14% (inactive).

Consider `CC1CCCCC12NC(=O)N(CC(=O)Nc1ccc(S(=O)(=O)Nc3ncccn3)cc1)C2=O` (stereo not given), for which the activation is 0.23% (inactive).

For `CCOc1ccc(/C=N/NC(=O)C(C)Sc2ccccn2)cc1OCC` (stereo not given), the activation is 4.44% (inactive).

In the case of `CC(=O)Nc1ccc(NC(=O)CCCNC(=O)c2ccc(Cl)cc2)cc1`, the activation is 1.47% (inactive).

On to `CN(C)c1ccc(/C=N/Nc2cc(N3CCOCC3)nc(N3CCOCC3)n2)cc1`, for which the activation is 7.92% (inactive).

As to `COc1cc2ccccc2cc1C(=O)Nc1ccc(N2CCOCC2)cc1`, the activation is 95.9% (active).

As for `O=C(Nc1ccc(NC(=O)c2ccc3c(c2)OCO3)cc1)c1cccc(Cl)c1`, the activation was -2.05% (inactive).

For the compound `CC(C)(C)c1cc(C(=O)N/N=C/c2ccc([N+](=O)[O-])s2)n[nH]1`, the activation was -8.74% (inactive).

On to `C=CCN1C(=O)C2(OCCCO2)c2cccc(Cl)c21`, for which the activation is -2.96% (inactive).

For the compound `COc1ccc(/C=N/n2c(C)cc(C)cc2=O)cc1`, the activation is -0.2% (inactive).

Take `CCc1ccccc1NC(=S)N(CCN1CCCCCC1)Cc1ccco1`: the activation was 0.79% (inactive).

In the case of `CCOc1ccc(CN2CCN(Cc3ccon3)CC2CCO)cc1` (stereo not given), the activation is 7.62% (inactive).

In the case of `COc1ccc(OC)c(-c2csc(-c3cccs3)n2)c1`, the activation is 121% (active).

As to `COc1ccc(Cl)cc1NC(=O)CN(C)C(=O)CCCc1c[nH]c2ccccc12`, the activation was 51.8% (active).

In the case of `O=C(Nc1ccc(NC(=O)c2ccco2)c(Cl)c1)c1cccc([N+](=O)[O-])c1`, the activation is 2.52% (inactive).

`CCCN(CC1CC1)C(=S)NC(=O)c1ccccc1Br`: the activation is 0.93% (inactive).

Regarding `CNC(=S)NNC(=O)c1oc2nc(-c3ccccc3)cc(-c3ccco3)c2c1N`, the activation is 15.9% (inactive).

For the compound `O=C(Nc1cnccn1)c1cccnc1`, the activation is 0.46% (inactive).

For the compound `O=C(Nc1nnc(C2CC2)s1)c1cc(Cl)sc1Cl`, the activation is 63.3% (active).

Regarding `CCOC(=O)c1ccc2[nH]c3c(c2c1)CCCC3NC=O` (stereo not given), the activation was 115% (active).

Consider `O=C(OCC(=O)N1CCCC1)c1ccc(Cl)nc1`, for which the activation was -1.12% (inactive).

As to `Cc1cccc(C(=O)Nc2nnc(Cc3c[nH]c4ccccc34)s2)c1`, the activation was 22.8% (inactive).

For `Cc1ccc(NC(=O)c2cc3ccccc3o2)cc1`, the activation was 25.5% (inactive).

As to `O=C(CSc1ccccn1)Nc1nc2c(ccc3ccccc32)s1`, the activation was 96.3% (active).

Turning to `CC(C)NS(=O)(=O)c1ccc(NC(=O)c2cccnc2)cc1`, the activation is 0.76% (inactive).

Consider `O=C(CCCCCn1c(=O)[nH]c2ccccc2c1=O)NCCc1c[nH]c2ccccc12`, for which the activation is 54.7% (active).

For the compound `CCOc1cccc(C(=O)Nc2nnc(-c3cccs3)s2)c1`, the activation is 37.1% (inactive).

For the compound `Cc1ccc2[nH]c(=O)c(CN(CC3COCCO3)C(=O)Nc3ccccc3C)cc2c1` (stereo not given), the activation is 9.5% (inactive).

`COCCCNC(=O)c1ccc(CNS(=O)(=O)c2ccc(NC(C)=O)cc2)cc1`: the activation is 0.77% (inactive).

On to `Cc1nn(-c2ccccc2)c(C)c1/C=N/NC(=O)CSc1nc2ccccc2c(=O)n1-c1ccccc1`, for which the activation was 1.64% (inactive).

On to `O=C(Nc1cccc2c1N(C(=O)c1ccco1)CCC2)c1ccco1`, for which the activation is 2.88% (inactive).

With `O=C(NCc1ccc2c(c1)OCO2)C(=O)NCC1OCCN1S(=O)(=O)c1ccc(F)cc1` (stereo not given), the activation was 1.35% (inactive).

For the compound `Cc1nc(SCC(=O)NC2CCCCC2C)c(C#N)c(C)c1C` (stereo not given), the activation is -1.86% (inactive).

As for `Cc1cc(C(=O)Nc2nnc(C3CC3)s2)c(C)s1`, the activation was 23.6% (inactive).

As to `O=C(CCCOc1ccccc1)NCc1ccco1`, the activation is 1.62% (inactive).

For the compound `O=C(NCc1ccc2c(c1)OCO2)c1c(-c2ccsc2)sc2ccccc12`, the activation was 44.7% (inactive).

As to `Cc1ccc(C(=O)OCC(=O)N2CC(C)CC(C)C2)cc1S(=O)(=O)N1CCCCC1` (stereo not given), the activation was 0.38% (inactive).

For the compound `Cc1ccccc1CN1CCC(C(=O)Nc2ccc(Oc3cccnc3)cc2)CC1`, the activation was 1.47% (inactive).

`CC1CN(c2nc(-c3ccccc3)nnc2-c2ccccc2)CC(C)O1` (stereo not given): the activation was 10.3% (inactive).

Take `COc1cc(/C=N/N=C(\N)c2nonc2N)cc(OC)c1OC`: the activation was 91.3% (active).

On to `O=C(/C(=C/c1cccc(Cl)c1)c1nc2ccccc2[nH]1)c1ccccc1`, for which the activation was 44.8% (inactive).

For the compound `CCn1c2ccccc2c2cc(NC(=O)C/C(C)=N/NC(=O)c3ccccc3N)ccc21`, the activation is 95.2% (active).

For `O=C(Nc1ccc(C(=O)O)cc1)/C(=C\c1ccccc1)NC(=O)c1ccc(Br)cc1`, the activation is -2.04% (inactive).

As to `Cc1nn2c3cc(N4CCOCC4)ccc3nc2c2ccccc12`, the activation was 144% (active).

`CC(C)C(C(=O)NCc1ccco1)N(CC1CCCO1)C(=O)CNS(=O)(=O)c1ccc(F)cc1` (stereo not given): the activation was -0.85% (inactive).

In the case of `CCN(CC)S(=O)(=O)c1ccc(N2CCCC2)c(NC(=O)c2ccc([N+](=O)[O-])o2)c1`, the activation is 0.5% (inactive).

Regarding `CC1(C)C2CCC13CS(=O)(=O)NC3C2` (stereo not given), the activation was 1.31% (inactive).

Turning to `COc1ccccc1NC(=O)Nc1nnc(Cc2ccc(F)cc2)s1`, the activation was 59.8% (active).

Consider `O=C(CCNC(=O)c1ccccc1)Nc1nc2ccccc2s1`, for which the activation is 24.7% (inactive).

As for `COc1cc(CNCc2ccc3c(c2)OCO3)c([N+](=O)[O-])cc1OC`, the activation is 111% (active).

Turning to `COc1c(O)cc2oc(-c3ccc(O)c(O)c3)cc(=O)c2c1O`, the activation was -2.83% (inactive).
